FUS yeast rescue: suppressors of FUS proteinopathy in yeast; Potency, µM (titrated, usually from 76.6 µM), usual class: activators; hit rate 0.24% among 390,000; S. cerevisiae FUS-expressing, growth rescue, OD600, 24 h; AID 1347120;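 note: plate controls were DMSO vehicle for no effect and reference control for full effect; nearly all actives have a fitted effect of over 55% in size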
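FUS-expressing yeast, raffinose-pregrown, induced in 2% galactose minimal medium at OD 0.005; compounds in a dilution series, 24hr at 30C. Growth restoration read as absorbance at 600 nm. CP55940 positive control, DMSO negative.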
TSG101-PTAP inh: blocks PTAP/TSG101 interaction to inhibit HIV-1 budding | Q99816 | Fluorescence polarization, FITC-PTAP peptide / Tsg101 binding | Potency, µM (titrated, usually from 115 µM), inactives show at the top dose activity change, negative = inhibition, actives largely listed as inhibitors | 340,000 tested, under 10 active | AID 493005; active = well fitted inhibition curve with a large enough effect in the main read-out, with a control signal flat, not every such curve was filed as active; inconclusive = small, poorly fitted or top-dose-only effect, or effect the other way, or a change in a side signal; inactive = no such curve, though single readings can be large or run the other way; note: % of control where 0% means no effect
Target sequence (Q99816 whole entry, looked up): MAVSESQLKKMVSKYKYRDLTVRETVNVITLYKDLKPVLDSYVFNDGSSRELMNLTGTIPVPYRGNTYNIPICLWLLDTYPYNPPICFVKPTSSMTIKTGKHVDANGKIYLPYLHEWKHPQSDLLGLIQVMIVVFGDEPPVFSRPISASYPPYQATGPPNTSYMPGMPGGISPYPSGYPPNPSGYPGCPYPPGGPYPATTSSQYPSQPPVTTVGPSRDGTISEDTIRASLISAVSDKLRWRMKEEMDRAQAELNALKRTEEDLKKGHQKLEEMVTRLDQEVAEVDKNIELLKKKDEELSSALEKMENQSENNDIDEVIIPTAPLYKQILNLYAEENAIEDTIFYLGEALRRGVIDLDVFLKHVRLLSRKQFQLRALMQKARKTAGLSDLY
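Compounds were pin-transferred onto Tsg101 binding domain (10 uM final) in HEPES pH 7.5 buffer, then FITC-PTAP peptide was added at 50 nM final. After 20 min at RT, polarization reported peptide displacement across a qHTS concentration series.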
aSyn rescue: alpha-synuclein toxicity inhibition in yeast; Yeast expressing alpha-synuclein, growth rescue, BacTiter-Glo, 24 h; hit rate 0.14% among 370,000; Potency, µM (series often up to 46.1 µM), for the others: at the top dose growth rescue (activation), hits mostly activators; note: % of control where 0% means no effect; nearly all actives have a fitted effect of over 65% in size
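Rescue of yeast growth: cells expressing toxic alpha-synuclein, induced in galactose at OD600 0.02, incubated with compound 24 h at 30 C. ATP luminescence quantified growth; inhibitors of toxicity appear as activators.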
Abeta yeast res: A-beta toxicity reversal in yeast | yeast expressing A-beta42, growth rescue, OD600, 48 h; response scale: 0% DMSO, 100% iron-clioquinol control | Potency, µM (top dose mostly 46.1 µM), hits mostly activators | hit rate 0.063% among 410,000; note: nearly all actives have a fitted effect of over 55% in size
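Yeast A-beta toxicity model in growth medium with pinned compounds, 48 h at 30 C; growth read as absorbance at 600 nm. Normalized to FeCl3/clioquinol equimolar mix (positive) and DMSO (negative).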
TDP-43 yeast inh: rescues yeast growth from TDP-43 toxicity | TDP-43 expressing yeast growth rescue, BacTiter-Glo, 24 h | Potency, µM (highest dose often 46.1 µM), for inactives: top-dose growth rescue (activation), usual class: activators | hit rate 1.8% among 410,000 | AID 652104; note: % of control where 0% means no effect; nearly all actives have a fitted effect of over 50% in size
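Yeast cells expressing TDP-43 under galactose induction are exposed to compounds for 24 hr at 30 deg C. BacTiter-Glo luminescence measures growth, so protective compounds score as activators.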
* hit, by the source's call; i = inactive; ? = inconclusive; · = not tested or not shown. The list is not random: actives were taken first. Their share in the collection is about 2.1%. Unless noted, calls come from the whole dose curve; as a rule, active = well fitted curve in the direction sought with a large enough effect; inconclusive = small, poorly fitted or top-dose-only effect, or another doubt; inactive = no such curve, though single readings can be large; an effect the other way counts as inactive or inconclusive. Potency is the fitted concentration of half-maximal effect.

SMILES	FUS yeast rescue	TSG101-PTAP inh	aSyn rescue	Abeta yeast res	TDP-43 yeast inh
Cc1ccc(S(=O)(=O)C2CCN(c3nc(-c4cccs4)nc4ccccc34)CC2)cc1	i	·	-13%	·	·
CN(Cc1cccc(Cl)c1Cl)C(=O)CCNC(=O)c1ccco1	i	-5%	2%	i	-8%
Cc1ccc(CC(=O)Nc2nc3c(s2)CCCC3)cc1	i	-1%	6%	?	16µM*
O=C(CSCc1ccccc1)Nc1cc([N+](=O)[O-])ccc1F	i	-4%	4%	i	11µM*
O=S1(=O)CC(N2CCC(Cc3ccccc3)CC2)CN1CCc1ccccc1 (configuration not stated)	i	·	11%	i	13%
Oc1ccccc1C=NN1CCN(Cc2ccccc2)CC1	i	·	·	·	·
COCCCNc1nc2ccccc2nc1NS(=O)(=O)c1cc(Cl)ccc1Cl	i	-8%	5%	i	22µM*
O=C(COC(=O)/C=C/c1ccc(Cl)cc1)NCCc1ccccc1	i	0%	-1%	i	3%
CCCCNC(=O)C(=O)N/N=C/c1ccc(OCc2ccccc2)cc1	i	1%	-1%	i	-3%
O=C(N/N=C\c1cc(Br)cs1)C1COc2ccccc2O1 (configuration not stated)	i	1%	14%	?	35µM*
N=c1nc(N)nc2n1NC(c1ccc(F)cc1)=CS2	i	-1%	13µM*	i	11µM*
COc1ccc(N/C(C)=C/C(=S)Nc2ccccc2)cc1	i	-1%	22%	i	13µM*
COc1cccc(C(O)c2nc(-c3ccc4ccccc4c3)cs2)c1 (configuration not stated)	?	·	?	i	22µM*
COc1ccc([C@H]2CC(=O)C=C(c3ccc4ccccc4c3)C2)cc1OC	i	·	10%	i	16µM*
COc1ccc(N2CCN(c3ncnc4scc(-c5ccc(F)cc5)c34)CC2)cc1	i	1%	0%	i	13µM*
CCOc1ccc(C2=CC(c3cccc(Br)c3)n3c(nc4ccccc43)N2)cc1Cl (configuration not stated)	i	·	·	i	13µM*
COc1cccc(C(C)(O)c2nc(-c3csc4ccccc34)cs2)c1 (configuration not stated)	i	·	-1%	i	35µM*
CCc1cc(SC#N)cc(C)c1NC(=O)CCl	i	-6%	13%	i	?
CC(=O)Nc1ccc(NCN2C(=O)[C@@H]3[C@H]4CC[C@H](C4)[C@@H]3C2=O)cc1	·	1%	1%	i	6.3µM*
N#Cc1ccc(Nc2nc(-c3ccccc3)cs2)cc1	i	·	0%	i	3.2µM*
CC(=O)C1=CCC(c2ccc(Cl)cc2)N(S(=O)(=O)c2ccccc2C)C1 (configuration not stated)	?	·	12%	i	?
CN(C)c1ccc(C(=O)NCCc2ccccc2-c2ccccc2CCC(=O)NCc2ccccc2)cc1	i	·	·	·	·
c1cc(N2CCCC2)ccc1C(c1nnnn1C1CCCCC1)N1CCOCC1 (configuration not stated)	40µM*	-9%	27%	i	-7%
CCO/C=C1/C(=O)N(c2ccc(OC)cc2)C(=O)c2ccccc21	i	-1%	11%	i	-5%
Brc1cccc(-c2nc3ccc(Br)cn3c2Cc2ccccc2)c1	i	·	-8%	i	28µM*
SMILES	FUS yeast rescue	TSG101-PTAP inh	aSyn rescue	Abeta yeast res	TDP-43 yeast inh
COc1cc2ncc(S(=O)(=O)c3ccccc3)c(N3CCC4(CC3)OCCO4)c2cc1OC	i	-4%	0%	i	?
CCCCc1ccc(NC(=O)COc2cccc3c(=O)n(C)ccc23)cc1	i	·	·	i	0%
Cc1cccc(Nc2nnc(SCC3CCCCO3)s2)c1C (configuration not stated)	·	-1%	16%	i	-23%
CCc1ccc(NC(=O)CCn2nc(-c3ccccc3OC)c3c(C)cc(C)nc32)cc1	?	·	22%	i	?
O=S(=O)(NCCc1csc(-c2cccnc2)n1)c1cccc(F)c1	i	-1%	-12%	?	0%
O=C(CCl)N=c1sccn1Cc1ccccc1Cl	i	-1%	4%	i	22µM*
O=C(COc1ccccc1)Nc1nnc(-c2ccc(Cl)cc2)o1	i	-3%	14µM*	?	14µM*
Cc1ccc2nc(N3CCN(c4ccccc4F)CC3)c(C=O)c(=O)n2c1	i	1%	1%	i	16µM*
CNc1ncnc2c1ncn2[C@H]1C[C@H](OP(=O)(O)O)[C@@H](COP(=O)(O)O)O1	·	·	-6%	·	·
FC(F)(F)c1cc(-c2ccco2)nc(NCc2cccs2)n1	i	-7%	-11%	i	20µM*
Cc1cc(C)cc(NC(=O)C2CCC(CNS(=O)(=O)c3ccc4c(c3)C(C)(C)C(=O)N4C)CC2)c1 (configuration not stated)	?	·	·	i	5%
Cc1ccccc1C(=O)/C(C#N)=N/Nc1c(C)n(C)n(-c2ccccc2)c1=O	·	-1%	16µM*	i	35µM*
S=C(Nc1cccc(Cl)c1)OCCN1CCCC12CCC(c1ccccc1)CC2 (configuration not stated)	i	·	·	·	·
CCc1ccc(OCC(=O)Nc2ccc3c(c2)COC3=O)cc1	i	-9%	5%	i	13µM*
O=C(CCC1CCCCC1)NNC(=O)NC12CC3CC(CC(C3)C1)C2	25µM*	·	2%	i	0%
O=[N+]([O-])c1ccc2c(c1)-c1ccccc1C2=NO	·	0%	-19%	i	?
CCOc1c2ccoc2nc2c(OC)c(OC)ccc12	i	-1%	-4%	i	21%
COc1ccc(OC)c(/C=C/C(=O)N2CCN(S(=O)(=O)c3cc(C)ccc3C)CC2)c1	32µM*	-1%	1%	i	8%

Screens (PubChem BioAssay)
